# Most compounds without a hit are left out; they make up all but 2.2% or so of the library.
# MEKK2 WT-MEK5: modulators of MEK5 binding to wildtype MEKK2, primary screen, biochemical, multiplex bead flow cytometry, Alexa488-MEK5; AID 1531, 2009; binding response (% of control), % at 10 µM; 290,000 tested, 1.1% active; Alexa488-MEK5 binding to MEKK2 WT; actives lie on both sides; in the data active = binding response below about 67% or above about 130%
# VLA-4 inh: inhibition in human VLA-4 binding assay, primary screen, VLA-4 allosteric modulator project, MLPCN library, flow cytometry, VLA-4 expressing cells; Integrin alpha-4 (Homo sapiens), P13612; inhibition, % (about 7 µM as worked out from the volumes in the protocol); ligand binding flow cytometry; 330,000 tested, 0.2% active; in the data active = inhibition above about 50%
# MEKK2mut PB1 HTS: MEK5 binding signal on mutant MEKK2 PB1, primary screen, biochemical, multiplex bead flow cytometry, Alexa488-MEK5; Alexa488-MEK5 binding to MEKK2 mutant; percent response, % at 10 µM; 290,000 tested, 0.35% active; AID 1530, 2009; in the data active = percent response above about 24%, passing the limit was not always enough
# MEKK3 PB1 HTS: modulators of MEKK3-MEK5 PB1 binding, primary screen, biochemical, wildtype MEKK3, multiplex bead flow cytometry, Alexa488-MEK5. Mitogen-activated protein kinase kinase kinase 3 (Homo sapiens), Q99759. AID 1529, 2009. 290,000 tested, 1.4% active. binding response (% of control), % at 10 µM. bead-based flow cytometry, Alexa488-MEK5 binding to MEKK3; actives lie on both sides; 0 = blocked by unlabeled MEK5, 100 = vehicle;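 active = binding response more than 3 SD above or below the average of its plate-row segment, actives on both sides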;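 also: Alexa488 bead fluorescence after subtracting the streptavidin-only scavenger bead signal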
# Target sequence (Q99759 whole entry, looked up): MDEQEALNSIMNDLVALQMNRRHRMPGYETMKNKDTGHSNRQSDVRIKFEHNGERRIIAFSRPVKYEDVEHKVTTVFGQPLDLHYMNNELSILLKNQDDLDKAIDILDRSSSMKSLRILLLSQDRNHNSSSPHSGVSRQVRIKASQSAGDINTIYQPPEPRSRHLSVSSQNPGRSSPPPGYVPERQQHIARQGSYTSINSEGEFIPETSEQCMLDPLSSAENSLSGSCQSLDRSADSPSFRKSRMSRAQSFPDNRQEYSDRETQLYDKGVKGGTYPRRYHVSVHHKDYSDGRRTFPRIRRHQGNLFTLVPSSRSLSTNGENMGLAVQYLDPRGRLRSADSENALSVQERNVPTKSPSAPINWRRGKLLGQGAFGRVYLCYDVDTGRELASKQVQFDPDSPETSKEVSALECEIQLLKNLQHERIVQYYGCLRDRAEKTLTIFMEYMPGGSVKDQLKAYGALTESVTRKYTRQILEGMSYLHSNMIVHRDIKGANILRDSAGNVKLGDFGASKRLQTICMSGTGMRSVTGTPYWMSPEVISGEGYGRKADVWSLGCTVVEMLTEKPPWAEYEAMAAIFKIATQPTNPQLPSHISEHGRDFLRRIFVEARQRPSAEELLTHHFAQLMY
# MEKK2wt confirm: modulators of MEK5 binding to wildtype MEKK2, confirmation, biochemical, single concentration, multiplex bead flow cytometry; shares compounds with MEKK3 PB1 HTS; Alexa488-MEK5 binding to MEKK2 WT; actives lie on both sides; binding response (% of control), % at 10 µM; 5,900 tested, 2.4% active; AID 1892, 2009; in the data active = binding response below about 16% or above about 210%; inactive = in between
# MEKK2mut confirm: mutant MEKK2 PB1-MEK5 binding signal retest – biochemical, single concentration, multiplex bead flow cytometry, confirmation. shares compounds with MEKK3 PB1 HTS. Alexa488-MEK5 binding to MEKK2 mutant. percent response, % at 10 µM. 5,900 tested, 2% active. AID 1893, 2009; in the data active = percent response mostly above about 71%, no sharp cut-off; inactive = mostly below about 38%;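 also: higher means compound restores mutant binding toward wildtype level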
# MEKK3-MEK5 inh: MEKK3 wild-type PB1 binding to MEK5, inhibitors, confirmation, biochemical, bead multiplex flow cytometry, single concentration, wildtype | AID 1894, 2009 | binding response (% of control), % at 10 µM | shares compounds with MEKK3 PB1 HTS | Alexa488-MEK5 binding to MEKK3; hits give low values | 5,900 tested, 1.8% active;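 active = binding response below 72% of control, or above a set upper limit, though filed actives all read lower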;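 also: lower values mean stronger disruption of MEK5 binding to MEKK3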
# Numbers stand for hits; . = inactive; / = no result given; [ ] = remark or other dose.
SMILES,MEKK2 WT-MEK5,VLA-4 inh,MEKK2mut PB1 HTS,MEKK3 PB1 HTS,MEKK2wt confirm,MEKK2mut confirm,MEKK3-MEK5 inh
O=C(C1CCCN(S(=O)(=O)c2cc(Cl)ccc2Cl)C1)N1CCOCC1 (configuration not stated),.,.,.,.,/,/,/
CC(CC(=O)NCc1ccco1)S(=O)(=O)c1ccc2c(c1)CCN2C(=O)C1CC1 (configuration not stated),.,.,.,.,/,/,/
O=C(NCC1CCCO1)c1ccc(CSCc2cccc(F)c2)o1 (configuration not stated),.,.,.,.,/,/,/
Cc1ccc(Cn2cccc2C2=NC(C)CO2)cc1 (configuration not stated),.,.,.,125,.,.,.
CC(C)c1ccc(OCCCN2CCCC2)cc1,.,.,26.0,.,.,.,.
O=C(N/N=C/c1ccc(Cl)cc1Cl)c1n[nH]c2c1CCCC2,.,.,.,128,.,.,.
Cc1ccc(C(=O)Nc2cccnc2)cc1S(=O)(=O)N1CCOCC1,.,.,.,129.0,.,.,.
O=C(COC(=O)COc1ccccc1)Nc1ccccc1OC(F)F,.,.,.,72[inhibitor],.,.,.
COc1cc(O)c(C(CC(=O)N2CCN(c3ccccc3)CC2)c2ccc3c(c2)OCO3)c(OC)c1 (configuration not stated),153,.,.,130,.,.,.
COC(=O)/C(=C\c1ccc2c(c1)c1ccccc1n2C)NC(=O)c1ccccc1,2.0[inhibitor],.,.,2.0[inhibitor],.,.,.
Fc1cc(Cl)ccc1NC1=NCCCCC1,.,.,.,.,/,/,/
O=C(CNC(=O)Cc1ccccc1)NCc1cccc(C(F)(F)F)c1,.,.,.,.,/,/,/
CCCCNC(=O)c1cc2c(-c3ccc(Cl)cc3)nn(C)c2s1,.,.,.,.,/,/,/
CSc1nc(Cl)cc(N(CCO)CCO)n1,.,.,25,.,.,.,.
CN(C)CCNc1ncnc2c1sc1nc(-c3ccccc3)c3c(c12)CCCC3,201.0,.,61.0,.,209.0,.,.
CN(C)CCCn1c(=O)n(CCc2ccccc2)c(=O)c2c3c(sc21)CCCCC3,.,.,.,.,/,/,/
O=C(/C=C/c1cc[n+](CC(=O)c2ccc3cccc4c3c2CC4)cc1)c1ccc2cccc3c2c1CC3,.,.,.,70[inhibitor],.,.,.
CCOc1ccc(CC(=NCCc2ccccc2)C2=C(O)CC(C)(C)CC2=O)cc1OCC,.,.,.,146,.,.,.
CC(C)(C)c1cc(C(=O)O)nn1-c1ccccc1,3.0[inhibitor],.,.,2.0[inhibitor],.,.,.
Cc1ccc(-c2nc(=S)c3c(n2Cc2cccnc2)CC(C)(C)OC3)cc1,.,.,.,.,/,/,/
CN(CC(=O)Nc1c(Cl)cccc1Cl)C(=O)Cc1cccs1,/,.,/,/,/,/,/
Cc1cn(CCC(=O)Nc2ccc(N3CCOCC3)cc2)c2ccccc12,.,.,.,128,.,.,.
Cc1cc(NS(=O)(=O)c2ccc(NC(=O)CSc3nnc(-c4ccco4)n3C)cc2)nc(C)n1,.,.,.,141,.,.,.
C[C@H]1CN=C2N(CCNC(=O)CCC3CCCCC3)[C@H](Cc3ccc(O)cc3)CN21,.,.,.,.,/,/,/
CCOc1cccc2sc(N(CCCN(C)C)C(=O)c3ccc(S(=O)(=O)N(C)c4ccccc4)cc3)nc12,.,.,.,.,/,/,/
CCN(CC)c1ccc(C(=O)OCC(=O)NC(C)(C)C)cc1,.,.,.,.,/,/,/
COc1ccc(NS(=O)(=O)c2cccc(C(=O)NNC(=O)c3ccc(=O)[nH]c3)c2)cc1,/,.,/,/,/,/,/

# From PubChem
